± gives the standard deviation.
test system: MILI (PIWIL2) piRISC loaded with L1MC piRNA (26 nt); assay: pre-steady-state target cleavage rate (min^-1); guide: L1MC piRNA 5'p-UAACUAAAUACUAUGCAAGCUGUAGG; MIWI and MILI are mouse PIWI proteins and EfPiwi is from a freshwater sponge; tags in brackets are library labels; higher = faster piRNA-guided slicing of the target; conditions: auxiliary factor: 500 nM mouse GTSF1
Outline: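 Cleave-'n-Seq used a transcribed, DNA-blocked target RNA library at 0.1 nM and active affinity-purified piRISC with one synthetic guide at 1 nM, with or without 500 nM GTSF1 partner protein, in HEPES–potassium acetate buffer at 33 °C for 0–8 or 0–960 min. Uncleaved targets were sequenced and normalised to depth and to weakly complementary targets, and three trials were pooled with k3 capped at 0.0001 min^-1. The pre-steady-state cleavage rate was estimated by a burst-and-steady-state fit.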

Sequence | pre-steady-state target cleavage rate
UCCUGGAUGACGAUGCAUAGUAUUUACAAA | 0.0245 ± 0.011
UCCUGGAUGUCGUAGCAUAGUAAUUAGUUA | 0.0159 ± 0.0054
UCCUGCUACACGUUGCAUAGUAUUUUCAAA | 0.00757 ± 0.0052
UCCUGGAAGUCCUUGCAUAGUAUUUACAAA | 0.0598 ± 0.018
UCCUGGAUGUCCUUGGAUAGUAUUUACUUA | 0.014 ± 0.005
UCCUGGUACAGCUUGCAUACUAUUUUGUUA | 0.0288 ± 0.011
UCCUGGAUCAGCUUGCAUAGUAAUUUCAAA | 0.042 ± 0.016
UCCUGGAUCAGCUUGCAUUGUAUUUACAAA | 0.0117 ± 0.005
UCCUGGAACAGCUUGCUAAGUAUUUAGAAA | 0.0282 ± 0.01
UCCUGGUUCAGCUUGCAUAGUAUUUACUUA | 0.0561 ± 0.02
UCCUGGUAGUCCUUGCAUAGUAUUUAGAAA | 0.0521 ± 0.017
UCCUGGAUCACGAUGCAUAGUAUUUUCAAA | 0.0499 ± 0.012
UCCUCCUACAGCUUGCAAUCUAUUUACAAA | 0.0157 ± 0.0069
UCCUGGAACAGCAACCAUAGUAUUUAGUAA | 0.143 ± 0.019
UCCUGGAACAGCUUGCAUACUAUUUUCAAA | 0.0161 ± 0.0061
UCCUGCUACAGCUUGCAUAGUAAAAAGAAA | 0.0111 ± 0.0048
UCCUGGAUGUCGUUGCAAAGUAUUAAGUUA | 0.0094 ± 0.0044
UCCUGCUACAGCUUCCAUAGUUUUUAGUUA | 0.0226 ± 0.01
UCCUGGAUGUCGAAGCAUAGUAUGUAGUUA | 0.0113 ± 0.0045
UCCUGGAUGUCGUUGCAUAGUAUUUAGAUUA | 0.0205 ± 0.0091
UCCUGGAUGUCGAUGCAUAGUAUUUAGAUUA | 0.0599 ± 0.016
UCCUGGUAGAGCUUGCAUAGUAUUUAGAUA | 0.14 ± 0.025
UCCUGGAUGUGCUUGCAUAGUAUAUAGAUA | 0.00547 ± 0.0037
UCCUGGAUCAGCUUGCAUAGUUUUUUCAAA | 0.00833 ± 0.0048

Source: the supplement of paper PMC10338343
